High-throughput results (PubChem)
Hits are enriched below; roughly 1.1% of the tested compounds scored in any of these assays.
BAP1 inh = blocks human BAP1 ubiquitin-AMC hydrolysis. hit rate 0.48% among 72,000. recombinant BAP1, Ub-AMC hydrolysis fluorescence kinetic; stronger effect = lower value. calls only at 20 µM. Q92560;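 active = activity remaining at or below 50% of control, provided the compound also passes the data quality filters; inactive = the rest, including low values that fail the filters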
Cdc25B inh = inhibitors of human Cdc25B phosphatase | P30305 | recombinant Cdc25B, OMFP fluorescence Ex485/Em525 | inhibition, %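 (compounds tested at 10 µM final in the well)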 | hit rate 0.1% among 65,000 | AID 368; in the data active = inhibition above about 50%
Target sequence (P30305 whole entry, looked up): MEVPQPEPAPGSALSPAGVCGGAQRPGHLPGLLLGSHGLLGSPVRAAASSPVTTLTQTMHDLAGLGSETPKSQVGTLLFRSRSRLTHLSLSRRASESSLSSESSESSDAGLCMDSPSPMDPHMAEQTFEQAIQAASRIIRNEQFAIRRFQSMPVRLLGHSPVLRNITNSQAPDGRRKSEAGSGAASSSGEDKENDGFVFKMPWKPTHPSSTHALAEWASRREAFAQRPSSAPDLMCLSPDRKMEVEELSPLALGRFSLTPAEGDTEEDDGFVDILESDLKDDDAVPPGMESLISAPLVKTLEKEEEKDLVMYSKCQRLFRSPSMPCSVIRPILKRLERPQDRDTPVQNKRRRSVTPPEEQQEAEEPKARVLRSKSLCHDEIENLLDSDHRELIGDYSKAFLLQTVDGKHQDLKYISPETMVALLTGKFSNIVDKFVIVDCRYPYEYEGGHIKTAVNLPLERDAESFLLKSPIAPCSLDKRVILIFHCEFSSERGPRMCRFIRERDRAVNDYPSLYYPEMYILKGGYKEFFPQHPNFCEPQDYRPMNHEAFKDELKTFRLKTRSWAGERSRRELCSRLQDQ
DUSP1 inh = blocks human MKP-1 phosphatase activity; P28562; recombinant MKP-1, OMFP hydrolysis fluorescence; inhibition, %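 (compounds tested at a single concentration somewhere between 10 and 100 µM)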; hit rate 0.15% among 65,000;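 active = inhibition above about 50%, limit read from the data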
HePTP inh = inhibitors of human HePTP phosphatase; P35236; AID 521; inhibition, % at 20 µM; recombinant HePTP phosphatase activity, OD absorbance; hit rate 0.64% among 110,000; in the data active = inhibition above about 50%
Hsp90 inh = displaces geldanamycin probe from tumor Hsp90 | P07900 | NCI-N417 lysate Hsp90, Cy3B-geldanamycin FP displacement | inhibition, % at 30 µM | hit rate 0.35% among 64,000;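 active = inhibition above 50%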
Hits are given with their value; . = inactive; / = not tested or not shown; + = active, no number.

SMILES | BAP1 inh | Cdc25B inh | DUSP1 inh | HePTP inh | Hsp90 inh
CSC1=NC(c2ccccc2)C(C(=O)Nc2ccccc2)=C(C)N1 (stereo unspecified) | / | / | / | . | /
CC1=NN(c2cccc(C(=O)O)c2)C(=O)/C1=C\c1ccc(-c2cc([N+](=O)[O-])ccc2C)o1 | / | / | / | 55.7 | /
O=C1NC(=S)S/C1=C/c1ccc(-c2ccccc2)o1 | / | / | / | . | /
C=CCN1C(=O)/C(=C\c2ccc(-c3ccc([N+](=O)[O-])cc3Cl)o2)C(=O)NC1=S | / | / | / | . | /
COc1ccc(C2CC(C(F)(F)F)n3nc(C(=O)Nc4cccc(Cl)c4)c(Cl)c3N2)cc1OC (stereo unspecified) | . | / | / | / | /
Cc1cc(C)nc(/N=C(/N)Nc2ccc(C)c([N+](=O)[O-])c2)n1 | / | / | / | . | /
O=C(Nc1ccc2c(c1)OCO2)C(=O)Nc1ccc2c(c1)OCO2 | / | / | / | . | /
CCOC(=O)C1=C(C)OC(N)=C(C(=O)OCC)C1c1cccnc1 (stereo unspecified) | . | . | . | . | 71.8
Cc1cc(Br)cc2c(N=Nc3cccc4cccnc34)c(O)n(C)c12 | / | / | / | . | /
CCN(CC)c1ccc(N2C(=O)/C(=C/c3ccccc3Cl)SC2=S)cc1 | / | / | / | . | /
COc1ccc(-c2nc3ccccc3c(C(=O)Nc3ccc(C)cc3)c2C)cc1 | / | / | / | 104.4 | /
COc1cccc(-n2nc(C(=O)Nc3ccc4c(c3)OCO4)c3ccccc3c2=O)c1 | . | . | . | . | .
Cc1ccc(NC(=O)/C(C#N)=C2\NC(C)(C)Cc3ccccc32)cc1 | / | / | / | . | /
COc1cc(/C=C2\C(=O)N(c3cccc(C(=O)O)c3)N=C2C)c([N+](=O)[O-])cc1OC | / | / | / | 74.7 | /
COC(=O)c1ccccc1NC(=O)CN(c1ccc(OC)cc1)S(=O)(=O)c1ccc(C)cc1 | / | / | / | 50 | /
COC(=O)c1cccc(NC(=O)COc2ccc(Br)c(C)c2)c1 | / | / | / | . | /
CCOC(=O)C1=C(C)NC(=S)NC1c1ccccc1OC(F)F (stereo unspecified) | / | / | / | . | /
O=C1CC(NCc2ccco2)C(=O)N1CCc1ccccc1 (stereo unspecified) | . | 53 | . | . | .
O=C(Nc1ccccc1)NC1CCCCC1 | / | / | / | 89 | /
Oc1ccc(O)cc1 | . | / | / | / | .
O=C1/C(=C\c2cc([N+](=O)[O-])cc(Br)c2O)SC(=S)N1c1cccc(Cl)c1 | / | / | / | 101 | /
CCCCCCCCCCCCCCC[C@H](O)[C@H](N)CO | + | / | / | / | .
CCc1ccc(NC(=O)C2CC(=O)N(C3CCCCC3)C2)cc1 (stereo unspecified) | / | / | / | . | /
CN(C)c1ccc(/C=C2\SC(N3CCN(C4=NC(=O)/C(=C\c5ccc(N(C)C)cc5)S4)CC3)=NC2=O)cc1 | / | / | / | . | /
O=C1OC(/C=C/c2ccccc2)=NC/1=C/c1ccc(-c2ccc3c(c2)C(=O)NC3=O)o1 | / | / | / | 71 | /
SMILES | BAP1 inh | Cdc25B inh | DUSP1 inh | HePTP inh | Hsp90 inh
C=CCN1C(=O)/C(=C\c2ccc(-c3ccc(OC)cc3[N+](=O)[O-])o2)C(=O)NC1=S | / | / | / | . | /
C=CCOc1ccc(/C=C2\SC(=Nc3ccccc3)NC2=O)cc1OC | / | / | / | 64 | /
CC(C)Oc1ccccc1NC(=O)c1ccccc1SCc1ccc(F)cc1 | / | / | / | 91.6 | /
O=C1N=c2ccc(Br)cc2=C1c1sc(Nc2ccc(O)cc2)nc1O | / | / | / | 93.0 | /
Cn1c(CSc2nc3ccc(Br)cc3[nH]2)nc2ccccc21 | . | . | . | . | .
O=C(NCCOc1ccccc1)C(O)(c1ccc(F)cc1)c1ccc(F)cc1 | / | / | / | . | /
Cc1sc(N/N=C/c2ccccc2)nc1-c1ccccc1 | / | / | / | . | /
COC(=O)c1c(C)oc2ccc(OC(=O)c3ccc(Cl)cc3)cc12 | / | / | / | . | /
O=C(c1sc2ccccc2c1Cl)N1CCN(Cc2ccccc2)CC1 | / | / | / | 103 | /
C/C(=N\Nc1nc(-c2ccccc2)nc(C)c1C)c1ccc(Br)cc1 | / | / | / | . | /
COc1cc(/C=C2\C(=O)N(c3cccc(C(=O)O)c3)N=C2C)ccc1O | / | / | / | . | /
O=C(c1cccc(S(=O)(=O)Nc2ccc(Cl)cc2)c1)N1CCCc2ccccc21 | . | / | / | / | /
COc1cc(/C=C2\C(=O)N(c3cccc(C(=O)O)c3)N=C2C)cc(I)c1O | / | / | / | . | /
Cc1ccc(NC(=O)COC(=O)Cn2c(C)csc2=O)cc1C | . | . | . | . | .
O=C(COc1ccc(Cl)cc1)Oc1ccc2c(c1)oc(=O)c1ccccc12 | / | / | / | . | /
COc1cc(Br)c(/C=C2\C(=O)N(c3ccc(S(N)(=O)=O)cc3)N=C2C)cc1OC | / | / | / | . | /
CCOc1cc(N2CCOCC2)c(OCC)cc1N | / | / | / | 68 | /
C=CCN1CCc2c(cc(O)c(O)c2Cl)C(c2ccccc2)C1 (stereo unspecified) | . | / | / | / | 76
Cc1onc(-c2ccccc2)c1C(=O)N1CCN(c2ccc(Cl)cc2)CC1 | / | / | / | 104 | /
O=C(c1ccc2ccccc2c1)N1CCN(c2ccc(O)cc2)CC1 | . | . | . | . | 92
S=C(Nc1ccccc1)NC1CCCC1 | / | / | / | . | /
c1ccc(SCc2nc(-c3ccncc3)no2)cc1 | / | . | 74.1 | . | .
CC1=NN(c2ccc(C(=O)O)cc2)C(=O)/C1=C\c1ccco1 | / | / | / | . | /
COc1nsnc1NS(=O)(=O)c1ccc(NC(=S)NC(=O)c2sc3cc(F)ccc3c2Cl)cc1 | / | / | / | 102 | /
O=C(Nc1ccc(-c2nc3ccccc3[nH]2)cc1)c1cc2ccccc2o1 | / | / | / | 102 | /
SMILES | BAP1 inh | Cdc25B inh | DUSP1 inh | HePTP inh | Hsp90 inh
COc1ccc(CNC(=O)c2ccc(C3SCC(=O)N3Cc3ccccc3)cc2)cc1 (stereo unspecified) | / | / | / | . | /
O=C(O)COc1ccccc1/C=N/NC(=O)COc1c(Br)cc(Br)cc1Br | / | / | / | 66 | /
Cc1ccc(C(=O)O)cc1N1C(=O)c2ccc(S(=O)(=O)c3ccc(C(=O)O)cc3)cc2C1=O | / | / | / | . | /
O=c1[nH]c2cc(Cl)c(Cl)cc2[nH]c1=O | + | / | / | / | .
COc1ccc(N(CC(=O)Nc2ccc3ccccc3c2)S(=O)(=O)c2ccccc2)cc1 | / | / | / | . | /
O=C(COc1ccc(Br)cc1)N/N=C/c1ccco1 | / | / | / | . | /
O=C1N=c2ccccc2=C1c1s/c(=N/N=C2/C(=O)Nc3ccccc32)n(-c2ccc(O)cc2)c1O | / | / | / | 98 | /
CCn1nc(C)c(Cc2c(C)nn(CC)c2C)c1C | / | / | / | 103.9 | /
CCC1=NN(C(=O)c2ccc(OC)cc2)C(O)(c2ccncc2)C1 (stereo unspecified) | / | / | / | 104 | /
CCOc1ccc(NCC(=O)Nc2ccc(C)cc2C)cc1 | . | . | . | . | 52.1
COC(=O)c1ccc(/C=C2\SC(=S)N(c3ccc(F)cc3)C2=O)cc1 | / | / | / | . | /
COc1cccc(/C=C2\C(=O)N(c3cccc(C(=O)O)c3)N=C2C)c1 | / | / | / | 65.7 | /
COc1ccc(OC)c(/C=C2\C(=O)N(c3ccc(S(N)(=O)=O)cc3)N=C2C)c1 | / | / | / | 67.7 | /
N/C(=N\N=C\c1ccccc1O)c1nonc1N | / | / | / | . | /
Oc1ccccc1O | . | / | / | / | 52
O=C(Nc1nc(-c2ccc3c(c2)OCO3)cs1)C1COc2ccccc2O1 (stereo unspecified) | . | . | . | . | 91
COC(=O)c1[nH]c2ccc(Cl)cc2c1NC(=O)C1CC1 | . | 83.9 | . | . | .
O=S(=O)(c1cccc(-c2nnco2)c1)N1CCCC1 | . | . | . | . | 91.3
C=CCOc1ccc(/C=C2\C(=O)N(CCOC)C(C)=C2C(=O)OCC)cc1 | / | / | / | . | /
Oc1ccc(-c2onc(C(F)(F)F)c2-c2cscn2)c(O)c1 | . | . | . | . | 65
COc1ccc(C(NC(=O)C(c2ccccc2)c2ccccc2)NC(=O)C(c2ccccc2)c2ccccc2)cc1OC | / | / | / | . | /
O=C1N=c2ccccc2=C1c1cc(-c2ccccc2)oc1O | / | / | / | 56 | /
